Test results taken from PubChem BioAssay AID504329 (Southern Research Specialized Biocontainment Screening …, 2011).
“And” between values parts separate entries of the source, which are not always exact repeats. Equal values may be shown once. Among all 340,000 compounds or so, about 1,000 (0.29%) were called active. Only a sample is shown. Results with a measured potency or affinity are listed apart. Unmarked numbers belong to inactive results. No stated cut-off is given here; in the data, inconclusive means inhibition above about 27% without an active follow-up result; inactive means below that.

Assay: H1N1 influenza NS1A inhibitors, functional cell based assay (AID 504329)
Settings: percent inhibition, at 12.5 µM, active compounds read high

With COc1cc([N+](=O)[O-])cc(/C=N/NC(=O)Cn2nccc2C)c1O as the molecule, how does the inhibition read?
Its inhibition is 13.5%.

With O=C(Cn1nc2ccccc2n1)N/N=C/c1cc(Cl)cc([N+](=O)[O-])c1O as the molecule, how does the inhibition read?
Its inhibition is 17.6%.

For O=C(Cn1nnc(-c2ccccc2)n1)N/N=C/c1cc([N+](=O)[O-])ccc1O, which inhibition is on record?
Its inhibition is 0.1%.

For COc1cc([N+](=O)[O-])cc(/C=N/NC(=O)Cn2nc(C)cc2C)c1O, which inhibition is on record?
The inhibition was -28.6%.

For Cc1cc(C)n(CC(=O)N/N=C/c2cccc([N+](=O)[O-])c2)n1, which inhibition is on record?
The inhibition was 4.33%.

Which inhibition does the source give for CCOC(=O)c1c(C)[nH]c(C(=O)N/N=C\c2ccccc2Cl)c1C here?
Its inhibition is 1.32%.

Which inhibition does the source give for Cc1cc(C)n(CC(=O)N/N=C/c2cc(Br)cc([N+](=O)[O-])c2O)n1 here?
The inhibition was 15.4%.

With CCOC(=O)c1c(C)[nH]c(C(=O)N/N=C\c2ccccc2O)c1C as the molecule, how does the inhibition read?
The inhibition was 0.86%.

For COc1ccc(NC(=S)N(CCO)Cc2ccccc2)cc1, which inhibition is on record?
Its inhibition is 1.27%.

With CN(C(=O)c1cncc(Br)c1)C1C2CC3CC(C2)CC1C3 (stereo not drawn) as the molecule, how does the inhibition read?
Its inhibition is 0.5%.

For O=C(COC(=O)C1CCC1)Nc1cc(S(=O)(=O)N2CCCCC2)ccc1Cl, which inhibition is on record?
Its inhibition is 3.86%.

With O=C(c1cc(C2CC2)nn1-c1ccccc1)N1CCN(c2ncc(C(F)(F)F)cc2Cl)CC1 as the molecule, how does the inhibition read?
Its inhibition is -6.87%.

For CCc1ccccc1NCC(=O)Nc1ccccc1C(=O)OC, which inhibition is on record?
Its inhibition is -3.34%.

For Cc1c(C)c2ccc(OCC(=O)c3ccccc3)cc2oc1=O, which inhibition is on record?
The inhibition was -16.6%.

With CC(=O)Nc1ccc(S(=O)(=O)N2CCN(CCc3ccccc3)CC2)cc1 as the molecule, how does the inhibition read?
Its inhibition is 0.26%.

With Nc1ccccc1N=Cc1c(O)n(CCC2=CCCCC2)c(=O)[nH]c1=O as the molecule, how does the inhibition read?
The inhibition was -8.66%.

With COC(CNC(=O)C1CCCN(S(=O)(=O)c2c(C)noc2/C=C/c2cccs2)C1)OC (stereo not drawn) as the molecule, how does the inhibition read?
The inhibition was 9.65%.

Which inhibition does the source give for O=C(OCc1ccccc1)N1CCC2CC1c1cc(-c3ccccc3)ccc12 (stereo not drawn) here?
Its inhibition is -8.29%.

For CCOc1cccc(CN2CCCC(CNC(=O)c3cccc(OC)c3OC)C2)c1 (stereo not drawn), which inhibition is on record?
The inhibition was 0.84%.

With COc1ccc(CCNC(=O)COC(=O)c2cc(S(=O)(=O)N3CCCC3)ccc2O)cc1 as the molecule, how does the inhibition read?
Its inhibition is -7.2%.

For C=CCCN(C(C(=O)OC)C(C)C)S(=O)(=O)c1ccccc1Br (stereo not drawn), which inhibition is on record?
The inhibition was -12.7%.

For CN1CCN(CCC(=O)N/N=C/c2cc([N+](=O)[O-])ccc2OC(F)F)CC1, which inhibition is on record?
Its inhibition is -8.9%.

For Nc1nnnn1CC(=O)N/N=C/c1cc([N+](=O)[O-])ccc1Cl, which inhibition is on record?
The inhibition was -6.51%.

Which inhibition does the source give for O=C(N/N=C/c1cc([N+](=O)[O-])ccc1O)Nc1ccccc1 here?
The inhibition was -0.02%.

Which inhibition does the source give for Cc1ccccc1NC(=O)CCC(=O)N/N=C/c1cc([N+](=O)[O-])ccc1O here?
Its inhibition is 10.1%.

For Cc1ccc(C)c(NC(=O)CCC(=O)N/N=C/c2cc([N+](=O)[O-])ccc2O)c1, which inhibition is on record?
The inhibition was 8.85%.

Which inhibition does the source give for Cc1ccc(NC(=O)CCC(=O)N/N=C/c2cc([N+](=O)[O-])ccc2O)cc1 here?
The inhibition was -7.13%.

For COc1ccc(Br)cc1/C=N/NC(=O)Cn1nnnc1N, which inhibition is on record?
The inhibition was 0.27%.

For O=C(N/N=C/c1cc([N+](=O)[O-])ccc1O)C1CC1, which inhibition is on record?
Its inhibition is 4.39%.

Which inhibition does the source give for Cc1cc(C)c2c(c1)-c1c(ssc1=S)C(C)(C)N2C(=O)CSc1nncn1C here?
Its inhibition is 9.33%.

With O=c1[nH]c(=O)n(Cc2ccco2)c(O)c1/C=N/N1CCCCCC1 as the molecule, how does the inhibition read?
The inhibition was 12.8%.

For CCN(CC(=O)Nc1c(F)cccc1F)C(=O)CSCc1c(C)noc1C, which inhibition is on record?
The inhibition was -12.8%.

With COCCn1c(C)cc(C(=O)COC(=O)CNC(=O)c2ccccc2)c1C as the molecule, how does the inhibition read?
The inhibition was 4.38%.

Which inhibition does the source give for O=C(c1cccc(C(F)(F)F)c1)C1CCCN(C(=O)c2cc(C3CC3)[nH]n2)C1 (stereo not drawn) here?
The inhibition was -9.76%.

Which inhibition does the source give for CS(=O)(=O)Nc1ccc(C(=O)Nc2ccccc2C(=O)NCc2ccco2)cc1 here?
The inhibition was -1.06%.

Which inhibition does the source give for O=C(CCC(=O)Nc1ccc(Br)cc1)N/N=C/c1cc([N+](=O)[O-])ccc1O here?
The inhibition was -1.12%.

Which inhibition does the source give for O=C(CSc1ccccn1)N/N=C/c1cc([N+](=O)[O-])ccc1O here?
Its inhibition is 21.2%.

Which inhibition does the source give for Cc1cc(C(=O)N/N=C/c2ccc([N+](=O)[O-])cc2)c2ccccc2n1 here?
Its inhibition is 8.83%.

For O=C(N/N=C/c1cc([N+](=O)[O-])ccc1O)c1cc(-c2ccccc2)nc2ccccc12, which inhibition is on record?
Its inhibition is 15.9%.

With Nc1nnc(CC(=O)N/N=C/c2cc([N+](=O)[O-])cc(Br)c2O)s1 as the molecule, how does the inhibition read?
Its inhibition is 7.8%.

For Nc1nnc(CC(=O)N/N=C/c2ccc([N+](=O)[O-])cc2)s1, which inhibition is on record?
The inhibition was -6.47%.

With O=C(Cn1cncn1)N/N=C/c1cccc2ccccc12 as the molecule, how does the inhibition read?
Its inhibition is -2.86%.

For O=C(Cn1cncn1)N/N=C/c1ccccc1Cl, which inhibition is on record?
Its inhibition is -0.24%.

For CC(OC(=O)C12CC3CC(CC(O)(C3)C1)C2)C(N)=O (stereo not drawn), which inhibition is on record?
The inhibition was -5.93%.

For Cc1cc(C)n(-c2ccc(C(=O)Nc3ccc(N4CCOCC4)cc3)cc2)n1, which inhibition is on record?
The inhibition was -0.85%.

With CC(Oc1ccc(Cl)cc1Cl)c1nc(-c2ccc(NC(=O)c3ccncc3)cc2)no1 (stereo not drawn) as the molecule, how does the inhibition read?
Its inhibition is 6.94%.

With CCOC(=O)N1CCN(S(=O)(=O)c2ccc(C)c(C)c2C)CC1 as the molecule, how does the inhibition read?
Its inhibition is -2.44%.

With C=C[C@@H]1CN2CCC1C[C@@H]2[C@@H](O)c1ccnc2ccc(OC)cc12 (stereo partly drawn) as the molecule, how does the inhibition read?
The inhibition was -0.14% and 2.49%.

With CCCCOc1ccc(CCC(=O)N/N=C/c2ccco2)cc1 as the molecule, how does the inhibition read?
Its inhibition is -16.9%.

With O=c1c(-c2ccnn2-c2ccc(F)cc2)cnc2n1CCS2 as the molecule, how does the inhibition read?
Its inhibition is 11.8%.

For O=C(Nc1c2c(nn1-c1ccc(Cl)cc1)CS(=O)(=O)C2)C1CC1, which inhibition is on record?
The inhibition was -8.81%.

Which inhibition does the source give for O=C(CSc1nnc(-c2ccc(Cl)cc2)n1-c1ccc(Cl)cc1)N/N=C/c1ccco1 here?
The inhibition was -4.44%.

For COc1ccc(N2CC(C(=O)Nc3ccc([N+](=O)[O-])cc3Br)CC2=O)cc1 (stereo not drawn), which inhibition is on record?
Its inhibition is -1%.

For COc1ccc(N2CC(C(=O)N/N=C/c3ccc([N+](=O)[O-])cc3)CC2=O)cc1 (stereo not drawn), which inhibition is on record?
Its inhibition is 3.03%.

Which inhibition does the source give for O=C1NCCCC1C(=O)N/N=C/c1ccccc1O (stereo not drawn) here?
Its inhibition is 1.62%.

For O=C(N/N=C/c1ccc([N+](=O)[O-])cc1)c1cccc(N2CCCC2=O)c1, which inhibition is on record?
The inhibition was -4.45%.

For O=C1NCCCC1C(=O)N/N=C/c1ccccc1[N+](=O)[O-] (stereo not drawn), which inhibition is on record?
Its inhibition is 4.74%.

For O=C(N/N=C/c1cc(Br)ccc1O)c1cccc(N2CCCC2=O)c1, which inhibition is on record?
The inhibition was -7.38%.
